Measurements: PubChem BioAssay (NCATS)
Results filed as inconclusive are left out. Activity calls are given as the source filed them. The call rests on the fitted dose curve; in most records, active means well fitted cell-killing curve with a large enough effect; inconclusive means small, poorly fitted or top-dose-only effect, or effect the other way; inactive means no such curve, though single readings can be large or run the other way.

Assays:
[1] = Quantitative High-Throughput drug screen in 47 multiple myeloma cell lines against the NCATS MIPE library collection: MM1R_ATCC cell viability assay (AID 1918981); further: nearly all actives have a fitted effect of over 35% in size
Outline: (§1)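 ATP-based CellTiter-Glo luminescence after 48 h drug exposure (37 °C, 5% CO2) of 500 myeloma cells per well. DMSO-only wells set 100% viability, media-only wells 0%; MIPE 4.0 library added by pin tool.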

[2] = Quantitative High-Throughput drug screen in 47 multiple myeloma cell lines against the NCATS MIPE library collection: LP1_DSMZ cell viability assay (AID 1918982); further: nearly all actives have a fitted effect of over 35% in size
Outline: as §1

[3] = Quantitative High-Throughput drug screen in 47 multiple myeloma cell lines against the NCATS MIPE library collection: KMS28PE_JCRB cell viability assay (AID 1918983); further: nearly all actives have a fitted effect of over 35% in size
Outline: as §1

[4] = Quantitative High-Throughput drug screen in 47 multiple myeloma cell lines against the NCATS MIPE library collection: L363_DSMZ cell viability assay (AID 1918984); further: nearly all actives have a fitted effect of over 40% in size
Outline: as §1

[5] = Quantitative High-Throughput drug screen in 47 multiple myeloma cell lines against the NCATS MIPE library collection: KMS34_JCRB cell viability assay (AID 1918985); further: nearly all actives have a fitted effect of over 40% in size
Outline: as §1

[6] = Quantitative High-Throughput drug screen in 47 multiple myeloma cell lines against the NCATS MIPE library collection: OCIMY7_PLB cell viability assay (AID 1918987); conditions: OCI-MY7 myeloma viability, CellTiter-Glo ATP, 48 h; viability (% of DMSO): at 45.8 µM (top of the series); further: nearly all actives have a fitted effect of over 65% in size
Outline: as §1

[7] = Quantitative High-Throughput drug screen in 47 multiple myeloma cell lines against the NCATS MIPE library collection: OCIMY5_PLB cell viability assay (AID 1918988); further: nearly all actives have a fitted effect of over 65% in size
Outline: as §1

[8] = Quantitative High-Throughput drug screen in 47 multiple myeloma cell lines against the NCATS MIPE library collection: OPM1_PLB cell viability assay (AID 1918989); further: nearly all actives have a fitted effect of over 40% in size
Outline: as §1

[9] = Quantitative High-Throughput drug screen in 47 multiple myeloma cell lines against the NCATS MIPE library collection: SKMM1_PLB cell viability assay (AID 1919863); conditions: SKMM1 myeloma viability, CellTiter-Glo ATP, 48 h; viability: stronger effect = lower value; further: nearly all actives have a fitted effect of over 35% in size
Outline: as §1

[10] = Quantitative High-Throughput drug screen in 47 multiple myeloma cell lines against the NCATS MIPE library collection: U266_ATCC cell viability assay (AID 1919864); further: nearly all actives have a fitted effect of over 35% in size
Outline: as §1

[11] = Quantitative High-Throughput drug screen in 47 multiple myeloma cell lines against the NCATS MIPE library collection: XG6_PLB cell viability assay (AID 1919865); further: nearly all actives have a fitted effect of over 40% in size
Outline: as §1

[12] = Quantitative High-Throughput drug screen in 47 multiple myeloma cell lines against the NCATS MIPE library collection: XG1_PLB cell viability assay (AID 1919866); further: nearly all actives have a fitted effect of over 35% in size
Outline: as §1

[13] = Quantitative High-Throughput drug screen in 47 multiple myeloma cell lines against the NCATS MIPE library collection: VP6_DJ cell viability assay (AID 1919867); further: nearly all actives have a fitted effect of over 40% in size
Outline: as §1

[14] = Quantitative High-Throughput drug screen in 47 multiple myeloma cell lines against the NCATS MIPE library collection: UTMC2_PLB cell viability assay (AID 1919868); conditions: CellTiter-Glo ATP luminescence, 48 h; viability (% of DMSO control): at 45.8 µM (top of the series); further: nearly all actives have a fitted effect of over 55% in size
Outline: as §1

[15] = Quantitative High-Throughput drug screen in 47 multiple myeloma cell lines against the NCATS MIPE library collection: PE2_PLB cell viability assay (AID 1919869); further: nearly all actives have a fitted effect of over 35% in size
Outline: as §1

[16] = Quantitative High-Throughput drug screen in 47 multiple myeloma cell lines against the NCATS MIPE library collection: PCM6_Riken cell viability assay (AID 1919870); further: nearly all actives have a fitted effect of over 30% in size
Outline: as §1

[17] = Quantitative High-Throughput drug screen in 47 multiple myeloma cell lines against the NCATS MIPE library collection: OPM2_DSMZ cell viability assay (AID 1919872); further: nearly all actives have a fitted effect of over 30% in size
Outline: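 Luminescent ATP measurement with CellTiter-Glo gives viability, scaled between DMSO-only wells (100%) and media-only wells (0%). Cells, 500 per well, faced library compounds for 48 hours at 37C.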

[18] = Quantitative High-Throughput drug screen in 47 multiple myeloma cell lines against the NCATS MIPE library collection: KMS11_JCRBsus cell viability assay (AID 1919873); further: nearly all actives have a fitted effect of over 50% in size
Outline: as §1

[19] = Quantitative High-Throughput drug screen in 47 multiple myeloma cell lines against the NCATS MIPE library collection: RPMI8226_ATCC cell viability assay (AID 1919871); further: nearly all actives have a fitted effect of over 30% in size
Outline: as §1

[20] = Quantitative High-Throughput drug screen in 47 multiple myeloma cell lines against the NCATS MIPE library collection: KMS28BM_JCRB cell viability assay (AID 1919874); further: nearly all actives have a fitted effect of over 35% in size
Outline: as §1

Measured: Potency
Potency means the concentration at half of the fitted maximal effect.

COc1cc(O)c2c(c1)C1OC1C[C@H](O)[C@H](O)C(=O)C=CC[C@H](C)OC2=O (stereo partly specified)
active: [1] 2640 nM | [2] 5260 nM | [3] 5900 nM | [4] 2350 nM | [5] 2350 nM | [6] 372 nM | [7] 3720 nM | [8] 5260 nM | [9] 4690 nM | [10] 4690 nM | [11] 4690 nM | [12] 2640 nM | [13] 1660 nM | [14] 10500 nM | [15] 2350 nM | [16] 2350 nM | [17] 2640 nM | [18] 2350 nM

C=C1C(=O)O[C@H]2[C@@H]1CCC(C)=CCC[C@@]1(C)O[C@@H]21
active: [1] 3720 nM | [2] 5900 nM | [3] 7430 nM | [4] 9350 nM | [5] 2090 nM | [6] 526 nM | [7] 4180 nM | [8] 4690 nM | [9] 16600 nM | [10] 6620 nM | [11] 5900 nM | [12] 2640 nM | [13] 4180 nM | [14] 4690 nM | [15] 3320 nM | [16] 3320 nM | [19] 5260 nM | [17] 5900 nM | [18] 3320 nM | [20] 7430 nM

CN[C@H]1[C@@H](O)[C@@H]2O[C@@H]3O[C@H](C)CC(=O)[C@]3(O)O[C@@H]2[C@@H](NC)[C@H]1O
active: [1] 1180 nM | [2] 5900 nM | [3] 10500 nM | [4] 743 nM | [5] 1180 nM | [6] 8330 nM | [7] 1180 nM | [8] 8330 nM | [9] 10500 nM | [10] 662 nM | [11] 296 nM | [12] 93.5 nM | [13] 1870 nM | [14] 6620 nM | [15] 3320 nM | [16] 1480 nM | [19] 9350 nM

NC(=NCCCCCCN=C(N)N=C(N)Nc1ccc(Cl)cc1)N=C(N)Nc1ccc(Cl)cc1
active: [1] 7430 nM | [2] 11800 nM | [3] 16600 nM | [4] 8330 nM | [5] 11800 nM | [6] 2960 nM | [7] 8330 nM | [8] 2640 nM | [9] 11800 nM | [11] 2350 nM | [12] 2640 nM | [13] 2350 nM | [14] 5260 nM | [15] 6620 nM | [16] 2640 nM | [19] 16600 nM | [17] 14800 nM | [18] 14800 nM | [20] 18700 nM

COc1ccc(S(=O)(=O)Nc2cccnc2Nc2ccc(O)cc2)cc1
inactive: [4]
active: [1] 105 nM | [2] 148 nM | [3] 105 nM | [5] 46.9 nM | [6] 37.2 nM | [7] 37.2 nM | [8] 235 nM | [9] 37.2 nM | [10] 1050 nM | [12] 16.6 nM | [13] 187 nM | [15] 148 nM | [16] 235 nM | [19] 526 nM | [17] 118 nM | [18] 41.8 nM | [20] 33.2 nM

COc1ccc(C=Cc2cc(OC)c(OC)c(OC)c2)cc1NC(=O)[C@H](N)CO
active: [1] 14.8 nM | [2] 1.7 nM | [3] 9.3 nM | [4] 9.3 nM | [5] 4.2 nM | [6] 1 nM | [7] 2.6 nM | [8] 1 nM | [9] 5.9 nM | [10] 13.2 nM | [16] 4.2 nM | [17] 8.3 nM
inactive: [11]

CC(C=CC(=O)NO)=C[C@@H](C)C(=O)c1ccc(N(C)C)cc1
active: [1] 132 nM | [2] 372 nM | [3] 296 nM | [4] 132 nM | [5] 83.3 nM | [6] 148 nM | [7] 166 nM | [8] 332 nM | [9] 166 nM | [10] 209 nM | [11] 469 nM | [12] 332 nM | [13] 372 nM | [15] 590 nM | [16] 469 nM | [17] 833 nM | [18] 235 nM | [20] 187 nM

COc1cc(OC)cc(-c2ccc3ncc4ccc(=O)n(-c5ccc(N6CCNCC6)c(C(F)(F)F)c5)c4c3c2)c1
active: [1] 4690 nM | [2] 5900 nM | [3] 5260 nM | [4] 833 nM | [5] 6620 nM | [6] 1180 nM | [7] 1320 nM | [8] 4690 nM | [9] 13200 nM | [11] 833 nM | [12] 526 nM | [13] 2640 nM | [15] 3320 nM | [16] 3720 nM | [19] 11800 nM | [17] 8330 nM | [18] 2640 nM | [20] 4690 nM
